Reference: ChEMBL document CHEMBL1961873, “Compounds: GSK PKIS; Assays: Nanosyn kinase panel” (2012)

Legend:
[1] = biological target: Ribosomal protein S6 kinase alpha-6 (Homo sapiens) (UniProt Q9UK32); details: at 1 µM;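 also: each value is a mean inhibition of RSK4 from a GSK PKIS panel screen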
[2] = biological target: T1, Serine/threonine-protein kinase Sgk1 (Homo sapiens) (UniProt O00141); details: at 0.1 µM
T1 sequence (whole entry): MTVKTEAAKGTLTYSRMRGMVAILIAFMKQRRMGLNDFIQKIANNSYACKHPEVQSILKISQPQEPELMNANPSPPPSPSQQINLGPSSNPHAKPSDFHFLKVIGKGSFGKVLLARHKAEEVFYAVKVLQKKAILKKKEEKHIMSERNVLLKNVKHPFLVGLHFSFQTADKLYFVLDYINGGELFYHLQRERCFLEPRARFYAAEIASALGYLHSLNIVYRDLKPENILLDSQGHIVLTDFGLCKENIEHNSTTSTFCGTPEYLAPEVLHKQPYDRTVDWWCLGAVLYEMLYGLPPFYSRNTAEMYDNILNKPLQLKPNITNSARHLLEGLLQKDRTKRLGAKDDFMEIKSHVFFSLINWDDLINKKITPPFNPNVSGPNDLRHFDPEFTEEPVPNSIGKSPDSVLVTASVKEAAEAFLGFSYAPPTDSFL

[3] = biological target: T1, Serine/threonine-protein kinase Sgk1 (Homo sapiens); details: at 1 µM
[4] = biological target: T2, Serine/threonine-protein kinase Sgk2 (Homo sapiens) (UniProt Q9HBY8); details: at 0.1 µM
T2 sequence (whole entry): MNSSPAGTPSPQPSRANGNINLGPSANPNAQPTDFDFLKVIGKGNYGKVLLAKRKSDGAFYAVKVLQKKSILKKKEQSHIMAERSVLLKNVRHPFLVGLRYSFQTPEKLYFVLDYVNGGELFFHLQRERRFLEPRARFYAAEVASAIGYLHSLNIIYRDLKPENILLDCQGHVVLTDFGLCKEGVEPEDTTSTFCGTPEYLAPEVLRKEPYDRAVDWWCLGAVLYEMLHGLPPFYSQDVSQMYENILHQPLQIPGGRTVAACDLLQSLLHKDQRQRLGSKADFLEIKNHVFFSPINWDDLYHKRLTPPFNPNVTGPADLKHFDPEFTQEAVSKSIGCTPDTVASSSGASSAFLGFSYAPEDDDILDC

[5] = biological target: T2, Serine/threonine-protein kinase Sgk2 (Homo sapiens); details: at 1 µM
[6] = biological target: T3, Serine/threonine-protein kinase Sgk3 (Homo sapiens) (UniProt Q96BR1); details: at 0.1 µM
T3 sequence (whole entry): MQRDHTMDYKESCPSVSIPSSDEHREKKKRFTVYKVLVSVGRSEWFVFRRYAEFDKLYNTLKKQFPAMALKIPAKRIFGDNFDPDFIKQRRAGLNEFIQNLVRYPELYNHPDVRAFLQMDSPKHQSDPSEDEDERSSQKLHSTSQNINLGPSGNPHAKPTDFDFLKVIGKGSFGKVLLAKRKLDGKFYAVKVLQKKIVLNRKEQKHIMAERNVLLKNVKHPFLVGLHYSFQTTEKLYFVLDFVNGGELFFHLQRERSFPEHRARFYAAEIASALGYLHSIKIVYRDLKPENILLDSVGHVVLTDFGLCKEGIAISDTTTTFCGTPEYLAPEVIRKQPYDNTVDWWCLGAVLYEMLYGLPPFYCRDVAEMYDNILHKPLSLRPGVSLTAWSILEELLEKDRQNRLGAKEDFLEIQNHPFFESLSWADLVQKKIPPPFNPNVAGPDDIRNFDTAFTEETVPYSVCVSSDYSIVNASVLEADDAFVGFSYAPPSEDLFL

[7] = biological target: T3, Serine/threonine-protein kinase Sgk3 (Homo sapiens); details: at 1 µM
[8] = biological target: 5'-AMP-activated protein kinase catalytic subunit alpha-1 (Homo sapiens) (UniProt Q13131); details: at 0.1 µM
5'-AMP-activated protein kinase catalytic subunit alpha-1 (Homo sapiens), sequence (Q13131 whole entry, looked up): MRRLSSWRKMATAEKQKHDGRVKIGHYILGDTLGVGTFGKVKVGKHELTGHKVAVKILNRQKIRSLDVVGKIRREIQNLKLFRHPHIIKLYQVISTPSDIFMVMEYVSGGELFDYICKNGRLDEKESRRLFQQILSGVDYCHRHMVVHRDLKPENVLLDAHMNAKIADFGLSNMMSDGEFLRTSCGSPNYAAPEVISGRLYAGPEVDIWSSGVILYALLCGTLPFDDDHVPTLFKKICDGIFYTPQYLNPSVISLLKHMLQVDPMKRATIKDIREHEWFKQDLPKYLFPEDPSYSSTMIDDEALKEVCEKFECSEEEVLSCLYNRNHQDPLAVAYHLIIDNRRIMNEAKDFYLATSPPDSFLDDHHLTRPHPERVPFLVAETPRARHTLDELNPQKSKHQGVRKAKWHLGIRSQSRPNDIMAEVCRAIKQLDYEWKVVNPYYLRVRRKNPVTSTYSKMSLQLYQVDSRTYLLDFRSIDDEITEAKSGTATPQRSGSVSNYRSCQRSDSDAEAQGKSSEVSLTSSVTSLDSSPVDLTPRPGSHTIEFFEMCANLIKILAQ

[9] = biological target: 5'-AMP-activated protein kinase catalytic subunit alpha-1 (Homo sapiens) (UniProt Q13131); details: at 1 µM
[10] = biological target: 5'-AMP-activated protein kinase catalytic subunit alpha-2 (Homo sapiens) (UniProt P54646); details: at 0.1 µM
5'-AMP-activated protein kinase catalytic subunit alpha-2 (Homo sapiens), sequence (P54646 whole entry, looked up): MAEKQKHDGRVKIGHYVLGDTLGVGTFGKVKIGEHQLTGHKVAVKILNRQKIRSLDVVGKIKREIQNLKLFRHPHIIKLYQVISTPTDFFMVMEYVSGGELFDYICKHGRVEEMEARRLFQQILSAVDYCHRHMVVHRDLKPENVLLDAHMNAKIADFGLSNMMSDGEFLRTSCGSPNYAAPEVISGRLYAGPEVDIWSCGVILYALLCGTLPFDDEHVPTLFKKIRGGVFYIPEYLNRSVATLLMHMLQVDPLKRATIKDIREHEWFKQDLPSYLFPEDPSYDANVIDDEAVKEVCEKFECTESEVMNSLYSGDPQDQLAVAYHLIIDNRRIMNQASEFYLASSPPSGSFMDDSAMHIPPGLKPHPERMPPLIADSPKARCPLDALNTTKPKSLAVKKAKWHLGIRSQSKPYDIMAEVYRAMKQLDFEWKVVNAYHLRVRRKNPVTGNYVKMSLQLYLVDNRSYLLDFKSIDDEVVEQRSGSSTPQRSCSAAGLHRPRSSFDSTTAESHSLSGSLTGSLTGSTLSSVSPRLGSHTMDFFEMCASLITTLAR

[11] = biological target: 5'-AMP-activated protein kinase catalytic subunit alpha-2 (Homo sapiens) (UniProt P54646); details: at 1 µM
[12] = biological target: T4, NUAK family SNF1-like kinase 1 (Homo sapiens) (UniProt O60285); details: at 0.1 µM
T4 sequence (whole entry): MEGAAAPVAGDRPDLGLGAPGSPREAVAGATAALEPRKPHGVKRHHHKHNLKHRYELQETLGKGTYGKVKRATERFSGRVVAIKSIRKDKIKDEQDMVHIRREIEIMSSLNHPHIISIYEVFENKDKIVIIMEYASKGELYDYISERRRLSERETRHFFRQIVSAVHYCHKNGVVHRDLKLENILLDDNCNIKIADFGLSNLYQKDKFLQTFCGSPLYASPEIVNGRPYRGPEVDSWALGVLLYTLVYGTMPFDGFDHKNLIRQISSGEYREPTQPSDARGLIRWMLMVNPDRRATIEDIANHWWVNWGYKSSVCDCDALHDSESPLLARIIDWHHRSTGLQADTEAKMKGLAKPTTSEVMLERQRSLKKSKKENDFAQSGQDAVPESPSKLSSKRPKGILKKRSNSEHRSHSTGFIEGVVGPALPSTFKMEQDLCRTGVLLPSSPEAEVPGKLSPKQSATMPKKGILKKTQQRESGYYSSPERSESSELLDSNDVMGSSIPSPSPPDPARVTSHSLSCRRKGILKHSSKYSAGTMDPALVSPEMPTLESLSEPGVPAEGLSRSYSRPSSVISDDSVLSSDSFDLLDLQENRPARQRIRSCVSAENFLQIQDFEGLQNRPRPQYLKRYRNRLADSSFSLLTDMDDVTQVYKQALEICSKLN

[13] = biological target: T4, NUAK family SNF1-like kinase 1 (Homo sapiens); details: at 1 µM
[14] = biological target: T5, Serine/threonine-protein kinase BRSK1 (Homo sapiens) (UniProt Q8TDC3); details: at 0.1 µM
T5 sequence (whole entry): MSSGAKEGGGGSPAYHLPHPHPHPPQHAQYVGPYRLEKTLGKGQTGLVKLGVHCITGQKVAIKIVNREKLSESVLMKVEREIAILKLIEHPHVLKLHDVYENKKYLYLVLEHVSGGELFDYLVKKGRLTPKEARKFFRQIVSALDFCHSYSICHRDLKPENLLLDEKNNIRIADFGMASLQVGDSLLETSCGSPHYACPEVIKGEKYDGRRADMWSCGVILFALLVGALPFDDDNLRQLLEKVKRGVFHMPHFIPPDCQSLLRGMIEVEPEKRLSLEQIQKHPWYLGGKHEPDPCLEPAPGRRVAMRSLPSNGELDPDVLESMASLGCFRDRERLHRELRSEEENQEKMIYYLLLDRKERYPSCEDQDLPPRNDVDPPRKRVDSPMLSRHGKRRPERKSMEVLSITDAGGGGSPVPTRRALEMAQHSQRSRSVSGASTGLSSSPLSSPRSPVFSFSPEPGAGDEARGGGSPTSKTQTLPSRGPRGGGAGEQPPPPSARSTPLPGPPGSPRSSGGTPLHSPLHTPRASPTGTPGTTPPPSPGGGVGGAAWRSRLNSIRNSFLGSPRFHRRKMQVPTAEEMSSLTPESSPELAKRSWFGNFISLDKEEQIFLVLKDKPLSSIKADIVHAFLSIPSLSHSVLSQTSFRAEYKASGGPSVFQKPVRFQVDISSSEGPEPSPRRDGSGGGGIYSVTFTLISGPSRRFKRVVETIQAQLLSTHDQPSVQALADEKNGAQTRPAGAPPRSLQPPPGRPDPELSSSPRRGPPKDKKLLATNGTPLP

[15] = biological target: T5, Serine/threonine-protein kinase BRSK1 (Homo sapiens); details: at 1 µM
[16] = biological target: T6, Serine/threonine-protein kinase BRSK2 (Homo sapiens) (UniProt Q8IWQ3); details: at 0.1 µM
T6 sequence (whole entry): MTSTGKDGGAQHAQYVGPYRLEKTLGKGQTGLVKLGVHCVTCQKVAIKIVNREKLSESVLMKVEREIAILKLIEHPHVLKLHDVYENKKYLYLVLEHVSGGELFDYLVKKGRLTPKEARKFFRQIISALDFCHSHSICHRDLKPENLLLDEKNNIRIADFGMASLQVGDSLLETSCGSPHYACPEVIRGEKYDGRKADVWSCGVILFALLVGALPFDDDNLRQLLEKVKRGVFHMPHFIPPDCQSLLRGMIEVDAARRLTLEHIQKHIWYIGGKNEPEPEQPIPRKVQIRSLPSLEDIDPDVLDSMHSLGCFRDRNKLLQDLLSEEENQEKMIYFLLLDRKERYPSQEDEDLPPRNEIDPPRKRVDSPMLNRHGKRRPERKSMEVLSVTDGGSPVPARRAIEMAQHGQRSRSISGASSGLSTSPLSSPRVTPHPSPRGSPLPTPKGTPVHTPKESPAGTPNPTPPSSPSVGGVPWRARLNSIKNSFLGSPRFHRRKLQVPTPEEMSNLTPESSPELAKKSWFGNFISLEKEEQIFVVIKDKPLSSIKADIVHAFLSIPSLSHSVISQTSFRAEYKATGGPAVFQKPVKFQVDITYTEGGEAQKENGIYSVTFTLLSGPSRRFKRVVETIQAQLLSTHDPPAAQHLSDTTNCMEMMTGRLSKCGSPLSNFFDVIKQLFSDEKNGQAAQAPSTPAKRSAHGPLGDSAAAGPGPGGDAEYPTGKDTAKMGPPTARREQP

[17] = biological target: T6, Serine/threonine-protein kinase BRSK2 (Homo sapiens); details: at 1 µM
[18] = biological target: Calcium/calmodulin-dependent protein kinase type 1D (Homo sapiens) (UniProt Q8IU85); details: at 0.1 µM
Calcium/calmodulin-dependent protein kinase type 1D (Homo sapiens), sequence (Q8IU85 whole entry, looked up): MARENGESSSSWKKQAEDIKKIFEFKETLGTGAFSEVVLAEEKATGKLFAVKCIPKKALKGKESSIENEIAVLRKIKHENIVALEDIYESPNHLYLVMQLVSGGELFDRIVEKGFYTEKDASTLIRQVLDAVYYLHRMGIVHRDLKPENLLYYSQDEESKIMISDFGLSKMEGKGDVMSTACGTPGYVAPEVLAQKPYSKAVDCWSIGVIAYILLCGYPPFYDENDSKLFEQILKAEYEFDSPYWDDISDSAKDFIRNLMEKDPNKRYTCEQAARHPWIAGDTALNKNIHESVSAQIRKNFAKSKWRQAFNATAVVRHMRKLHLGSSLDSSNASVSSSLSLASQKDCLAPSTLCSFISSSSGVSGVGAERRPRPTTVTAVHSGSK

[19] = biological target: Calcium/calmodulin-dependent protein kinase type 1D (Homo sapiens) (UniProt Q8IU85); details: at 1 µM
[20] = biological target: Calcium/calmodulin-dependent protein kinase type II subunit alpha (Homo sapiens) (UniProt Q9UQM7); details: at 0.1 µM;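 also: reported values are averages (mean inhibition of CAMK2A)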
Calcium/calmodulin-dependent protein kinase type II subunit alpha (Homo sapiens), sequence (Q9UQM7 whole entry): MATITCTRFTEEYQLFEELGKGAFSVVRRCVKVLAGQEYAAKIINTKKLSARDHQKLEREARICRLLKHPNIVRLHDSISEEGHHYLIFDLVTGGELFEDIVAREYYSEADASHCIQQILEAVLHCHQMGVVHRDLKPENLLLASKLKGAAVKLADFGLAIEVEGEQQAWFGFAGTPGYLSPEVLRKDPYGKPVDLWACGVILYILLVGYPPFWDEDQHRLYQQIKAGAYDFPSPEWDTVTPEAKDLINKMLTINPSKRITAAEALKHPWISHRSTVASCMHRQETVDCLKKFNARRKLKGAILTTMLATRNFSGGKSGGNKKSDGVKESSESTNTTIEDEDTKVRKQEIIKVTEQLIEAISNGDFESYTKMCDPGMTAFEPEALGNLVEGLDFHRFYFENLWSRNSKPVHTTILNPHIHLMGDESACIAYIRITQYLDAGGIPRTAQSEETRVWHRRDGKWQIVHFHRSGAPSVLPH

Ribosomal protein S6 kinase alpha-6 (Homo sapiens), sequence (Q9UK32 whole entry): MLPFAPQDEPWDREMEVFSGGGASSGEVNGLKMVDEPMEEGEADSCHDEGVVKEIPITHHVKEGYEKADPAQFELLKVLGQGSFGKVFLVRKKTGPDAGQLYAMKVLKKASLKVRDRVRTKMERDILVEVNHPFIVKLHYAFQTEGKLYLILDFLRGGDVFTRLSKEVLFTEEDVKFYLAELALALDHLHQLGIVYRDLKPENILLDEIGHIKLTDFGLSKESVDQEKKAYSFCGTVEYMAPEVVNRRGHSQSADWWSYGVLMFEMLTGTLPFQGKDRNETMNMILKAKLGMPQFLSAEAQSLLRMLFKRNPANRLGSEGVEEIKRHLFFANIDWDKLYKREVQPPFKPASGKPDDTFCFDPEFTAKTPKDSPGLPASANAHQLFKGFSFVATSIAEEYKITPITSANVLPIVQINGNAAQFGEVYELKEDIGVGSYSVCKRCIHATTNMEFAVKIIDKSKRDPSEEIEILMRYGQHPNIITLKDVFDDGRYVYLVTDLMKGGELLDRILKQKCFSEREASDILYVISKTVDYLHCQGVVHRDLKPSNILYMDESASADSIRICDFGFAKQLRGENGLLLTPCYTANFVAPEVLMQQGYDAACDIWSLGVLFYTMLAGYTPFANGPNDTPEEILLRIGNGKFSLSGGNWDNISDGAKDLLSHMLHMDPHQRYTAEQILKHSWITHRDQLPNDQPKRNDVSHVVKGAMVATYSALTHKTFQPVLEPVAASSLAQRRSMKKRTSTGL

Structure (SMILES)	inhibition [1]	inhibition [2]	inhibition [3]	inhibition [4]	inhibition [5]	inhibition [6]	inhibition [7]	inhibition [8]	inhibition [9]	inhibition [10]	inhibition [11]	inhibition [12]	inhibition [13]	inhibition [14]	inhibition [15]	inhibition [16]	inhibition [17]	inhibition [18]	inhibition [19]	inhibition [20]
NC(=O)c1sc(-n2cnc3ccccc32)cc1OCc1ccccc1Br	5.17%	2.26%	2.46%	4.32%	4.07%	1.99%	2.42%	2.42%	4.09%	7.19%	4.98%	7.8%	29.1%	3.67%	8.3%	3.06%	17.1%	0.13%	2.21%	1.7%
Cc1ccc(C(=O)NC2CC2)cc1-c1ccc2[nH]ncc2c1	-0.57%	-2.34%	-1.16%	-5.03%	-0.82%	-5.05%	1.68%	-1.87%	0.2%	0.12%	-3.42%	6.51%	6.93%	1.35%	3.03%	1.54%	5.84%	-0.69%	0.06%	-4.3%
Cc1cc(O)cc(C)c1/C=C/c1cncc(C(=O)N(C)C)c1	1.77%	1.71%	2.5%	-0.51%	2.83%	4.43%	0%	2.63%	1.76%	1.57%	4.38%	1.62%	8.58%	2.98%	8.54%	3.48%	6.07%	-0.81%	2.29%	3.26%
Nc1ccc(C#Cc2cncnc2Nc2ccc(OCc3cccc(F)c3)c(Cl)c2)cc1	0.51%	1.87%	2.62%	4.82%	3.04%	2.22%	2.3%	1.54%	2.87%	-0.27%	2.03%	1.31%	-1.87%	1.62%	0.9%	1.82%	1.94%	0.26%	0.65%	1.19%
CCOc1nccc2c1nc(-c1nonc1N)n2CC	4.02%	4.63%	8.95%	4.13%	12.7%	6.9%	15.9%	3.1%	7.14%	2.19%	4.98%	7.99%	12.8%	4.56%	14.7%	7.65%	18.3%	0.39%	-0.46%	3.45%
COc1cc2ncn(-c3cc(OCc4ccccc4S(C)(=O)=O)c(C#N)s3)c2cc1OC	16.4%	2.34%	4.47%	2.96%	4.38%	4.43%	4.05%	33.4%	74.6%	5.84%	31.2%	14.5%	54.3%	37.1%	76.3%	53.7%	82.2%	1.23%	6.21%	6.03%
